Shiga inhibitor: blocks Shiga toxin action in Vero cells; Vero cells, Shiga toxin protein synthesis inhibition reporter; inhibition, % at 38.7 µM; actives 9.2% (n = 290,000); AID 2315; in the data active means inhibition mostly above about 28%, no sharp cut-off; inactive means mostly below about 43%
HCV inh: HCV inhibition. actives 3.4% (n = 340,000). Potency, µM (top dose mostly 41.8 µM), actives largely listed as inhibitors. Huh7.5.1 HCVcc-Cre infection, luciferase reporter, 44 h
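Whole-lifecycle infectious HCVcc-Cre system; cells 1,000/well, compound then virus (~0.5 moi) added 4 h after plating, 44 h culture. Luciferase read 15 sec following 15 min substrate incubation, room temp.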
Cycloheximide cs: counter-screen for Shiga toxin inhibitors: cycloheximide protein synthesis inhibition. AID 2314. cell reporter, cycloheximide protein synthesis inhibition counterscreen. actives 12% (n = 300,000). max response, %; in the data active means max response mostly above about 13%, no sharp cut-off; inactive means mostly below about 14%; further: read at 38.3 µM for the half of the compounds with a filed dose
Pf growth 48h: P. falciparum growth inhibition at 48 hours (one generation) | Potency, µM (top dose mostly 28.7 µM), most hits filed as inhibitors | actives 5.9% (n = 310,000) | P. falciparum luciferase growth in erythrocytes, 48 h | AID 504832
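Luminescence readout; reporter = integrated firefly luciferase in P. falciparum. RBC culture at 2% hematocrit, 0.1% parasitemia final, 37 C/5% CO2; decreased signal taken as growth inhibition.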
HCMV antiviral: inhibitors of human cytomegalovirus | HFF cells, HCMV-luciferase reporter, 72 h; hits give low values | AID 1259415 | actives 4.5% (n = 410,000) | activity change, negative = inhibition, % at 57.5 µM; in the data active means activity change below about -60%; inconclusive means no clear call, values can overlap the other calls; inactive means above about -39%
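Cell-based, HFFs, 1000 cells/well, 16 h 37C; cpds in DMSO + HCMV-luc, MOI 1 PFU/cell; 72 h 37C; OneGlo luminescence after 5 min RT; norm. to buffer vs Salinomycin 10uM.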
Pf growth 96h: inhibits malaria parasite growth, 96 h. actives 6.9% (n = 320,000). P. falciparum luciferase reporter growth, 96 h. Potency, µM (series often up to 28.7 µM), hits mostly inhibitors. AID 504834
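P. falciparum expressing integrated firefly luciferase grown in erythrocytes (2% hematocrit, 0.05% parasitemia final) with compounds for 96 hours at 37 C, 5% CO2. Growth inhibition read as loss of luminescence after adding luciferase detection reagent.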
Numbers stand for hits; i = inactive; ? = inconclusive; nt = not tested or not shown; [ ] = dose if it differs, or a comment. Compounds with a hit are over-represented: about 21% of the library has one in this group of screens. Unless noted, the call rests on the fitted dose curve; in most records, active means well fitted inhibition curve with a large enough effect; inconclusive means small, poorly fitted or top-dose-only effect, or another doubt; inactive means no such curve, though single readings can be large or run the other way.

SMILES | Shiga inhibitor | HCV inh | Cycloheximide cs | Pf growth 48h | HCMV antiviral | Pf growth 96h
CC1(C)O[C@@H]2C[C@H]3[C@@H]4CCC5=CC(=O)CC[C@]5(C)[C@@]4(F)[C@@H](O)C[C@]3(C)[C@]2(C(=O)CCl)O1 | nt | i | nt | 2.6µM | i | 3.3µM
COC(=O)C1CCN(C(=O)c2cc(-c3ccco3)nc3ccccc23)CC1 | nt | i | nt | nt | i | nt
CCOc1ccc(NC(=O)C(CC)n2nc(-c3ccc(C)c(C)c3)ccc2=O)cc1 (stereo not drawn) | nt | nt | nt | nt | i | nt
Cc1ccc(-n2nnc(-c3nsc(NC(=O)c4ccccc4C)n3)c2C)cc1Cl | nt | nt | nt | nt | -99 | nt
Cc1ccc(CNC(=S)NCc2ccncc2)cc1 | i | i | i | i | i | i
Cc1ccc2[nH]c(=O)c(CN(Cc3ccco3)C(=O)CN3CCCC(C)C3)cc2c1 (stereo not drawn) | i | i | i | i | i | ?
O=C(N[C@@H](Cc1ccccc1)C(=O)OCc1ccccc1)c1nc[nH]c1C(=O)N1CCNCC1 | nt | i | nt | nt | -84 | nt
N#C/C(=C/c1ccc(Br)o1)C(N)=S | i | nt | i | ? | nt | 11.7µM
Cc1cc(N2CCOCC2)nc2ccc(NC(=O)CCC(=O)N3CCCC(C)C3)cc12 (stereo not drawn) | i | i | 54.3 | i | i | ?
O=C(N/N=C/c1cccc(Oc2ccccc2)c1)c1ccccc1Br | i | 11.2µM | i | ? | -90.8 | i
CC(=O)Nc1c(Br)cc2c(c1Br)Cc1cc(Br)ccc1-2 | nt | ? | nt | nt | i | nt
CCOC(=O)C1CCN(c2c(Nc3ccc4c(c3)OCCO4)c(=O)c2=O)CC1 | 88 | i | 60 | i | ? | i
Cc1ccccc1C(O)c1cccnc1 (stereo not drawn) | i | i | i | i | -60.7 | i
Brc1cc(Br)c2ncnc(N3CCCCC3)c2c1 | i | ? | i | i | -103.9 | ?
CCOC(=O)[C@@H]1CSCCS(=O)(=O)N1Cc1ccc(C(F)(F)F)cc1 | nt | nt | nt | nt | i | nt
CCOC(=O)c1nn(-c2ccc([N+](=O)[O-])cc2)cc1O | 46.0 | i | 31.0 | i | i | i
COc1cccc(CNc2ccc3c(c2)CCC3)c1 | 153 | i | 118 | nt | i | i
C=Cn1cc[n+](CC(=O)c2ccc(OC)cc2)c1 | i | ? | i | ? | i | ?
CCOC(=O)c1c(NC(=O)Cc2ccccc2)sc2c1CC(C)(C)NC2(C)C | i | ? | i | ? | i | 0.93µM
CCCOc1ccccc1/C=C(\C#N)C(=O)Nc1cccc(C)n1 | 29 | ? | 14 | i | i | ?
CCOC(=O)N1CCN(C(=O)C2CCCN(S(=O)(=O)c3cc(C)ccc3OC)C2)CC1 (stereo not drawn) | i | i | i | ? | i | nt
O=C(c1cnn2c(C(F)(F)F)cc(-c3ccc4c(c3)OCO4)nc12)N1CCCCC1 | i | ? | i | i | i | 8.3µM
CCCOc1ccc(-c2c(C(=O)N/N=C/c3cccnc3)nnn2-c2nonc2N)cc1 | i | i | i | i | i | i
CC(C)C1/C(=N/O)CC(c2ccccc2)NC1c1ccccc1 (stereo not drawn) | i | ? | i | 13µM | i | 9.3µM
O=C(NCc1ccccn1)c1ccc(CNS(=O)(=O)c2cccc(Cl)c2)cc1 | i | i | i | i | i | i
SMILES | Shiga inhibitor | HCV inh | Cycloheximide cs | Pf growth 48h | HCMV antiviral | Pf growth 96h
COc1ccc(NC(=O)c2c(C)oc3ccc(O)c(CN4CCCC(C)C4)c23)cc1 (stereo not drawn) | nt | nt | nt | nt | i | nt
Cc1nn(CCC#N)c(C)c1Oc1ccccc1O | i | i | i | i | i | i
CCC(=O)Nc1c(OC(=O)CC)ccc2c(C)cc(=O)oc12 | i | i | i | i | i | 3.7µM
COc1ccc(/C=N/Nc2ncnc3sc(C)c(C)c23)cc1 | i | i | i | i | i | i
CCOC(=O)c1nc2sc(C)c(C)c2c(=O)[nH]1 | i | i | i | i | i | ?
COc1cc(C(CCN2CCCC2)c2c(OC)cc(OC)c3c(C)cc(=O)oc23)cc(OC)c1OC (stereo not drawn) | i | 10µM | i | 7.38µM | i | 9.28µM
CC(=O)Nc1ccc2c(c1)C(=O)c1ccccc1C2=O | 84 | 10µM | 51 | i | i | nt
COc1cccc(CN2CCC(C(=O)Nc3ccc(-c4cccc(C)c4)cc3)CC2)c1O | i | 10µM | i | ? | i | i
CCOC(=O)c1c(CNCCN(CC)CC)n(C)c2cc(Br)c(OC)cc12 | i | ? | i | nt | i | i
CCOP(=O)(OCC)C(Nc1cccc(C(F)(F)F)c1)c1ccc(C)cc1 (stereo not drawn) | i | i | i | 10.4µM | i | ?
COc1cc(/C=C/C(=O)O)ccc1OS(=O)(=O)c1c(C)cc(C)cc1C | nt | i | nt | i | i | i
Cc1cc(C(=O)COc2ccccc2C(N)=O)c(C)n1C | i | i | i | i | i | i
COc1ccc(C#Cc2c(-c3ccsc3)oc3ccc(N4CCOCC4)cc23)cc1 | nt | ? | nt | nt | i | nt
COc1ccc2c(c1)C1=NN(/C(C)=C\C(C)=O)C(c3ccccc3)C1CC2 (stereo not drawn) | 71 | ? | 26 | 13µM | i | i
Cc1ccc(OC(=O)c2ccc3nc(C)sc3c2)cc1 | i | i | i | i | i | i
COc1ccccc1C(=O)O/N=C(\N)c1ccccn1 | i | i | 22.4 | i | i | i
O=C(O)C(CC1CCCCC1)N1CCS(=O)(=O)CC1 (stereo not drawn) | i | i | i | i | i | ?
Cc1ccc(OCCC(=O)OCC(=O)NC(=O)NC2CCCC2)cc1 | nt | i[8.37 µM] | nt | i | i | i
O=C(N/N=C/c1ccc(O)cc1)NC12CC3CC(CC(C3)C1)C2 | i | i | i | i | i | i
COc1ccc(NC(=O)c2cc(C3CC3)nc3c2c(C)nn3-c2ccccc2)cc1OC | nt | nt | nt | nt | i | nt
Cc1ccc(-c2nc3cc(NC(=O)C(C)C)ccc3o2)cc1 | 95 | ? | 73 | i | i | i
CCOc1ccc(-n2c(C)cc(/C=N/NC(=O)C(N)=O)c2C)cc1 | i | ? | i | i | i | i
O=C(Cn1cnc2ccccc21)Nc1ccc(F)c(F)c1 | i | ? | i | i | i | ?
CCc1cccc(-n2c(=O)c3cccnc3n2CC(=O)NCc2ccccc2Cl)c1 | nt | nt | nt | nt | i | nt
COc1ccccc1-c1noc(-c2ccccc2C(=O)Nc2cccnc2)n1 | i | 11.2µM | i | i | i | nt
CN(CCC#N)C(=O)COC(=O)c1c2c(nc3ccccc13)/C(=C/c1ccco1)CC2 | i | ? | 38 | i | i | i
COc1cc(/C=N\NC(=O)C(C)(C)O)ccc1OC/C=C/c1ccccc1 | i | i | i | i | i | ?
CN(C)c1ccc(CNc2ccc3c(c2)ncn3C)cc1 | i | ? | 19.6 | nt | -102.1 | i
